Screening results deposited in PubChem BioAssay by Broad Institute.
The list is a sample of the results.
aSyn UTR act: Activators via SNCA 5'UTR binding, MLPCN; alpha-synuclein 5'UTR reporter, activators screen; activity score, % (tested at 7.5 µM), hits read low; actives 7.1% (n = 300,000); AID 1814, 2009; in the data active = activity score below about -60%
* marks the source's active call; other numbers are inactive results.

SMILES	aSyn UTR act
Clc1ccc(-n2nnc(-c3cccnc3Cl)n2)cc1Cl	-108.5*
Cc1nc(C(=O)NNC(=O)c2c(-c3c(Cl)cccc3Cl)noc2C)cs1	62.7
Cc1cc(=O)n2[nH]c(-c3ccc(F)cc3)cc2n1	-64.4*
C/C(=N\Nc1ncnc2sc(C)c(C)c12)c1ccccn1	104.9
COc1ccc(NC(=O)Nc2cccs2)cc1Cl	-166.9*
COc1ccc(NC(=O)Nc2ccccn2)cc1OC	-79.4*
CC(=O)c1ccc(N/C=C/C(=O)c2ccc(Br)cc2)cc1	-225.7*
Cc1ccc(-c2nnc(/C=C/c3ccccc3)o2)cc1	-136.3*
COc1ccc(-c2cn3c(C)c(C(=O)NC(C)C)sc3n2)cc1	-77.8*
COc1ccc(C(CC(=O)c2ccc(O)cc2)S(=O)(=O)c2ccc(C)cc2)cc1 (stereo not drawn)	-250.3*
O=C1/C(=C/c2ccccc2)Oc2cc(OC(=O)N3CCOCC3)ccc21	-110.0*
CCCc1ccc(OCc2nc(-c3ccc(NC(=O)c4cccs4)cc3)no2)cc1	-169.1*
CCCc1cc(=O)n2c(nc3ccccc32)[nH]1	-66.4*
Cc1ccc(NC(=O)c2ccc3c(c2)OCO3)cc1Cl	-122.8*
O=C(CSc1nnc2ccccn12)c1ccc(Cl)cc1	-67.4*
CCOc1ccc2[nH]c3ncccc3c(=O)c2c1	-138.6*
CCC1S/C(=N/C(=O)NC2CCCCC2)NC1=O (stereo not drawn)	-86.0*
Cc1cccnc1NC(=O)NC(=O)c1ccc(C(C)(C)C)s1	-169.5*
C#Cc1cccc(NC(=O)CSc2nnc(-c3ccc(C(F)(F)F)cn3)o2)c1	-124.3*
COc1ccc(OC)c(NS(=O)(=O)c2ccc(N3CCCC3=O)cc2)c1	110.7
CC(=O)Nc1ccc(/C=N/N2CCCCC2)cc1	-96.2*
Cn1c(SCc2ccccc2)nnc1-c1cnccn1	-130.6*
O=C(NCCN1CCOCC1)c1cc(-c2ccccc2)on1	-130.4*
CN1CCN(c2ccc([N+](=O)[O-])cc2C(=O)c2ccc(Br)cc2)CC1	67.4
CN(C)c1ccc(N=C/C=C2/N(C)c3ccccc3C2(C)C)cc1	-83.6*
SMILES	aSyn UTR act
NC(=O)c1ccsc1NC(=O)c1cccs1	-164.5*
O=C(Nc1ncccc1Cl)C1COc2ccccc2O1 (stereo not drawn)	-106.9*
Cc1nc(/N=C(\N)Nc2ccccc2)nc2ccccc12	-132.7*
CN(C)c1cc(N/N=C/c2ccc(Cl)cc2)nc(N(C)C)n1	-64.5*
CCOC(=O)c1c(C)c(C(=O)O)n(C)c1C	32.2
COc1cccc(CNC(=O)c2nnn(CC(=O)Nc3ccc(Br)cc3)c2N)c1	86.0
Cc1nc(NC(=O)c2ccc(Br)o2)sc1C	-129.4*
C#CC[N+](C)(C)CCCCCCCCC	65.0
CCN1CCN(Cc2ccc(NC(=O)c3cc(NC(=O)C(=O)c4c[nH]c5ccccc45)cc(OC)c3)cc2C(F)(F)F)CC1	116.7
Cc1cc(OCCN2CCOCC2)ccc1[N+](=O)[O-]	-80.2*
O=C(Nc1ccccn1)Nc1ccccc1Cl	-131.2*
COc1ccc(C(=O)NCCn2ccc3ccccc32)c(OC)c1	-89.8*
COc1ccc(/C=C/c2ccc3c(Br)ccc(O)c3n2)cc1	-150.5*
CCN1CCCC1CNC(=O)c1cc(COc2ccc(C)c(C)c2)on1 (stereo not drawn)	-62.8*
CCOc1ccc(/C=N/NC(=O)Cc2cccs2)cc1	-84.6*
Cc1nnc(N/N=C/c2ccc(-c3ccccc3F)o2)n1N	-107.5*
O=[N+]([O-])c1cc(-c2cnc3ccccc3n2)ccc1Cl	-93.5*
COC(=O)c1cc(/C=C/c2ccccc2)[nH]n1	-117.0*
CCOC(=O)/C=C/c1ccc2oc3ccccc3c(=O)c2c1	-190.9*
Cc1ccc2nc3ccc(N4CCCCCCC4)nn3c(=O)c2c1	-150.2*
O=[N+]([O-])c1ccc2nc(-c3ccc(Cl)cc3)[nH]c2c1	-221.4*
CCCCn1nc(NC(=O)COC)c2cc3cc(OC)ccc3nc21	-77.6*
COc1ccc(OCc2cc(C(=O)N(C)CCC3CCOCC3)no2)c(Cl)c1	-75.5*
Cc1cccc(-n2c(C)cc(C(=O)NC3CCCCC3)c2C)c1	-75.7*
COc1cc(C)ccc1OCc1cc(C(=O)NCCN2CCOCC2)no1	-123.9*
SMILES	aSyn UTR act
Fc1ccc(/C=C\c2nccc3c2[nH]c2ccccc23)cc1	-139.3*
O=C(C1COc2ccccc2O1)N1CCc2ccccc21 (stereo not drawn)	-106.4*
Cc1ccc(/C=N/n2c(C)nc3ccccc3c2=O)s1	-89.9*
O=C(CSc1nnc(-c2ccc(O)cc2)o1)N1CCOCC1	-76.8*
CC(C)(C)c1cc(CCC(=O)NNC(=S)NC(=O)c2ccccc2)cc(C(C)(C)C)c1O	65.8
O=C(Nc1nc2ccccc2[nH]1)c1ccc(Cl)c(S(=O)(=O)N2CCCC2)c1	-148.3*
O=c1[nH][nH]c(-c2ccccc2O)c1C(C[N+](=O)[O-])c1ccc(Br)cc1 (stereo not drawn)	-94.8*
CCc1ccc(NC(=O)COc2ccc3c(c2)OCO3)cc1	-73.8*
CCOc1cccc(C(=O)NC(=S)Nc2cccnc2)c1	-142.1*
COC(=O)c1cccc(NC(=O)c2cc3sccc3n2C)c1	-76.0*
COc1ccccc1/C=C/C(=O)N1CCC(c2ccccc2)C1 (stereo not drawn)	-176.5*
O=C(NCc1ccccc1)c1c[nH]c2cc3c(cc2c1=O)OCCO3	-183.5*
CC(C)c1ccc(N2C(=O)[C@@H]3Cc4ccccc4CN3C2=O)cc1	-117.9*
CCN1C(=O)/C(=C/c2nc3ccccc3c(=O)n2-c2ccc(C)cc2)c2ccccc21	-138.8*
CSc1nnc(NC(=O)c2ccc(C)c(S(=O)(=O)N3CCOCC3)c2)s1	-73.2*
Cc1cc(N2CCCCCC2)nc2ccc(F)cc12	-63.6*
Cc1ccc(-n2nc(C)c3c2OC(N)=C(C#N)C3c2cccs2)cc1 (stereo not drawn)	-90.6*
C=CCn1c(SCC(=O)c2[nH]c(C)c(C(=O)OCC)c2C)nc2scc(-c3ccccc3)c2c1=O	57.2
Nc1nc2c(ccc3ccccc32)s1	-71.6*
Cc1cc(/C=C(\C#N)C(=O)NCc2cccs2)c(C)n1-c1ccccc1F	-239.6*
COc1ccccc1C(=O)Nc1ccc2c(c1)OCO2	-245.5*
O=C(Nc1ccc(CN2CCOCC2)cc1)c1ccc(Cl)cc1Cl	-96.4*
COc1ccc(C(=O)Nc2nnc(C(F)(F)F)s2)cc1	-143.9*
O=C1NC(=S)N/C1=C\C=C\c1ccccc1	-104.2*
COc1cc(/C=N/NC(=O)c2cccc([N+](=O)[O-])c2)ccc1OCc1ccccc1	-135.1*
SMILES	aSyn UTR act
CCOC(=O)C1CCCN(C(=O)c2ccc3oc(Cc4ccccc4)nc3c2)C1 (stereo not drawn)	-207.5*
Cc1ccc(Nc2ncccc2C(N)=O)cc1[N+](=O)[O-]	-201.0*
COc1ccc(-c2nc(-c3ccc(Br)cc3)no2)c(OC)c1	-104.8*
CNc1nc(-c2ccc3c(c2)CCN3C(=O)c2ccccc2C)cs1	-88.0*
C=CCc1ccc(OC(=O)NC2CCCCC2)c(OC)c1	-106.2*
CC(C)CN(C)C(=O)CCc1nnc(Cc2cccc(C(F)(F)F)c2)o1	-142.6*
CC(=O)c1cccc(NC(=O)c2cc(C(C)C)on2)c1	-101.3*
O=C(Nc1ccc(CN2CCOCC2)cc1)c1ccccc1F	-75.8*
O=c1c(-c2ccc(O)cc2)coc2cc(O)cc(O)c12	-99.2*
O=C(Nc1nnc(SCc2ccc(F)cc2)s1)c1ccccn1	63.2
